Results taken from PubChem BioAssay AID720597 (Broad Institute, 2013).
Results with a measured potency or affinity are listed apart. Activity calls are given as the source filed them.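 Rule for the calls: active = fitted half-maximal dose no more than twice the top valid tested dose, for compounds that lower signal; inconclusive = fit invalid, or curve flat with activity between -70 and -30; inactive = potency past limit, curve flat within ±30, or signal increasing.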

target: NAD-dependent protein deacylase sirtuin-5, mitochondrial (Homo sapiens) (UniProt Q9NXA8); test: SIRT5 deacylase inhibitors, dose response, biochemical, fluorescence imaging, cherry-pick, set 6 (AID 720597); conditions: Purified SirT5, succinyl-peptide-AMC/trypsin fluorescence; series mostly up to 15 µM; activity change, negative = inhibition: at the top concentration;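 note: lower AMC signal can also come from blocking the trypsin step; 0% = median of neutral control wells and -100% = median of positive control wells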
Sequence (Q9NXA8 whole entry, looked up): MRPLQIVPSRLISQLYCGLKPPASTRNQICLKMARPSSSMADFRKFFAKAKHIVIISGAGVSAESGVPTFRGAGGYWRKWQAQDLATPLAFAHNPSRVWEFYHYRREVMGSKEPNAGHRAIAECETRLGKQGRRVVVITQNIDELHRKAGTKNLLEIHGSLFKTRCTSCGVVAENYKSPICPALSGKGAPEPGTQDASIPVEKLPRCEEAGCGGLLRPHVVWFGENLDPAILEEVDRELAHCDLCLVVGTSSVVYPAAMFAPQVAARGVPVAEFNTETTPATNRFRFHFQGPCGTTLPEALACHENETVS

| Compound | activity change, negative = inhibition |
| --- | --- |
| C[C@@H]1CN([C@H](C)CO)S(=O)(=O)c2ccc(C#Cc3ccc(F)cc3)cc2O[C@@H]1CN(C)S(=O)(=O)c1ccc(F)cc1 | -5.8% (inactive) |
| COc1cccc(S(=O)(=O)N(C)C[C@@H]2Oc3cc(C4=CCCCC4)ccc3S(=O)(=O)N([C@H](C)CO)C[C@H]2C)c1 | 10.5% (inactive) |
| CNC[C@H]1Oc2ccc(NC(=O)Nc3ccc(F)cc3)cc2CC(=O)N([C@@H](C)CO)C[C@@H]1C | 19.6% (inactive) |
| C[C@H](CO)N1C[C@H](C)[C@@H](CN(C)S(=O)(=O)c2ccc(F)cc2)Oc2cc(C3=CCCCC3)ccc2S1(=O)=O | -0.88% (inactive) |
| COc1ccc(C#Cc2ccc([C@H]3[C@@H](CO)N4C(=O)CN(C(=O)c5cccnc5)C[C@@H]34)cc2)cc1 | 7.65% (inactive) |
| C/C=C/c1ccc([C@@H]2[C@@H](CO)N(C(C)=O)[C@H]2CN(C(=O)COC)C(C)C)cc1 | -12.2% (inactive) |
| Cc1noc(C)c1NC(=O)Nc1cccc2c1O[C@H](CN(C)Cc1ccc(Oc3ccccc3)cc1)[C@@H](C)CN([C@@H](C)CO)C2=O | 20.2% (inactive) |
| O=C(CCN1CCCCC1)N[C@@H]1CC[C@@H](CC(=O)N2CCC(Cc3ccccc3)CC2)O[C@@H]1CO | -11.3% (inactive) |
| COc1ccc(-c2cnc3c(c2)C(=O)N([C@@H](C)CO)C[C@H](C)[C@@H](CN(C)Cc2ccc(C(=O)O)cc2)O3)cc1 | -18.3% (inactive) |
| C[C@@H]1CN([C@H](C)CO)S(=O)(=O)c2ccc(C3=CCCCC3)cc2O[C@H]1CN(C)C(=O)Nc1ccc2c(c1)OCO2 | 2.16% (inactive) |
| O=C(Nc1cc(F)ccc1F)N1CCCCN2[C@H](CO)[C@H](c3ccc(-c4ccccc4)cc3)[C@H]2C1 | 9.93% (inactive) |
| COc1ccc(S(=O)(=O)N(C)C[C@H]2OCCCC[C@@H](C)Oc3ccc(NS(=O)(=O)c4ccc(C)cc4)cc3C(=O)N([C@@H](C)CO)C[C@@H]2C)cc1 | -18.4% (inactive) |
| C[C@@H]1CN([C@@H](C)CO)S(=O)(=O)c2ccc(C#CC3CC3)cc2O[C@@H]1CN(C)C(=O)c1cccc(F)c1 | -3.94% (inactive) |
| C[C@H](CO)N1C[C@H](C)[C@H](CN(C)Cc2ccc(C(F)(F)F)cc2)Oc2c(NC(=O)c3nc4ccccc4s3)cccc2C1=O | -9.92% (inactive) |
| C[C@@H]1CN([C@@H](C)CO)C(=O)Cc2cc(NS(=O)(=O)c3ccc(F)cc3)ccc2O[C@H]1CN(C)Cc1ccc(C(F)(F)F)cc1 | -16.2% (inactive) |
| O=C(Cc1ccncc1)N[C@H]1CC[C@H](CCn2cc(-c3ccccc3F)nn2)O[C@@H]1CO | 1.26% (inactive) |
| Cc1ccc(CN(C)C[C@@H]2OCc3cnnn3CCCC(=O)N([C@H](C)CO)C[C@@H]2C)cc1 | 2.7% (inactive) |
| C[C@H](CO)N1C[C@H](C)[C@H](CN(C)Cc2ccc(-c3ccccc3)cc2)Oc2cc(C#CC(C)(C)O)ccc2S1(=O)=O | -17.6% (inactive) |
| CN(C)CCCNC(=O)C[C@H]1CC[C@H]2[C@@H](COC[C@H](O)CN2S(=O)(=O)c2ccc(F)cc2)O1 | 5.69% (inactive) |
| C[C@H]1CCCCO[C@H](CN(C)Cc2ccc(C(F)(F)F)cc2)[C@@H](C)CN([C@@H](C)CO)C(=O)c2cc(NS(=O)(=O)c3ccc(Cl)cc3)ccc2O1 | 26.8% (inactive) |
| C[C@@H]1CN([C@H](C)CO)C(=O)CCCn2cc(nn2)CO[C@H]1CN(C)S(=O)(=O)c1ccc(F)cc1 | -5.68% (inactive) |
| O=C1CN(Cc2ccccc2)C[C@@H]2[C@H](c3ccc(-c4ccccc4)cc3)[C@H](CO)N12 | 2.26% (inactive) |
| C[C@@H]1CN([C@H](C)CO)S(=O)(=O)c2ccc(-c3cccc(F)c3)cc2O[C@@H]1CN(C)S(=O)(=O)c1ccc(F)cc1 | -13.2% (inactive) |
| COc1ccccc1NC(=O)N[C@H]1CC[C@@H](CCNS(=O)(=O)c2ccc(F)cc2)O[C@@H]1CO | -3.7% (inactive) |
| COc1ccc(S(=O)(=O)Nc2ccc3c(c2)CC(=O)N([C@@H](C)CO)C[C@@H](C)[C@H](CN(C)CC2CCCCC2)O3)cc1 | -30.6% (inactive) |
| O=C(NCC[C@H]1CC[C@@H](NC(=O)Nc2cc(F)ccc2F)[C@H](CO)O1)Nc1ccc(F)cc1 | -8.82% (inactive) |
| CCOc1ccc(C)cc1S(=O)(=O)n1ccnc1C | -12.4% (inactive) |
| CS(=O)(=O)N(CC(=O)NC1CCCC1)c1cccc(F)c1 | 1.17% [at 18 µM] (inactive) |
| Cc1noc(C)c1NC(=O)Nc1cccc2c1O[C@H](CN(C)Cc1ccc(Oc3ccccc3)cc1)[C@H](C)CN([C@@H](C)CO)C2=O | -15.4% (inactive) |
| C[C@H](CO)N1C[C@H](C)[C@@H](CN(C)Cc2ccc(Cl)c(Cl)c2)Oc2ccc(NC(=O)CCC(F)(F)F)cc2CC1=O | -5.49% (inactive) |
